Nrf2 ARE act = activates Nrf2 signaling | AREc32 ARE-luciferase reporter (MCF7-derived line), luminescence, 24 h | Potency, µM (titrated, usually from 46.1 µM), for inactives: top-dose activation, actives largely listed as activators | actives 0.31% (n = 410,000); note: potency is the fitted concentration of half-maximal effect; % of control where 0% means no effect; nearly all actives have a fitted effect of over 65% in size
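Luciferase luminescence (Steady-Glo, 30 min at room temperature) served as the read-out of ARE activation in AREc32 cells treated with compounds for 24 hr at 37 deg C.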
a7 integrin act = activators of alpha7 integrin expression for muscular dystrophy | Potency, µM (highest dose often 38.3 µM), without a hit: at the highest dose activation, actives largely listed as activators | actives 0.064% (n = 350,000) | alpha7betagal myoblasts, beta-gal FDG fluorescence, 48 h;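 note: potency is the fitted concentration of half-maximal effect; 100% = response of the positive control SU9516; nearly all actives have a fitted effect of over 60% in size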
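alpha7betagal+/- myoblasts (passage 13, 250/well) treated 48 h at 37C with compounds at 1:260 dilution of DMSO stock. Lysed, then beta-galactosidase activity read as FDG fluorescence (ex 480/em 540) after 30 min, with pre-read for autofluorescence.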
IL-2 act = IL-2 activation | IL-2 activation reporter assay, cell-based qHTS; stimulated with anti-CD3/CD4/CD28 beads; in transgenic mouse T cells | AID 652025 | activation, % (series mostly up to about 46 µM) | actives 0.065% (n = 360,000); in the data active = activation above about 50%; inconclusive = mostly about 30% to 49%; note: 0% is about no effect
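Screening format: compound pinned onto unstimulated transgenic mouse T cells, 60 min incubation, then anti-CD3/anti-CD4/anti-CD28 bead stimulation for 18 hours at 37 degrees C, followed by EGFP and DsRed detection.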
ALOX12 inh = ALOX12 (human) lipoxygenase inhibition; P18054; Potency, µM (series often up to 108 µM), for inactives: at the highest dose activity change, negative = inhibition, actives largely listed as inhibitors; AID 1671190; actives 1.1% (n = 580,000); purified 12hLO, xylenol orange hydroperoxide absorbance; note: potency is the fitted concentration of half-maximal effect; % is set by controls: 0 for no effect and ±100 for the full control effect
Target sequence (P18054 whole entry, looked up): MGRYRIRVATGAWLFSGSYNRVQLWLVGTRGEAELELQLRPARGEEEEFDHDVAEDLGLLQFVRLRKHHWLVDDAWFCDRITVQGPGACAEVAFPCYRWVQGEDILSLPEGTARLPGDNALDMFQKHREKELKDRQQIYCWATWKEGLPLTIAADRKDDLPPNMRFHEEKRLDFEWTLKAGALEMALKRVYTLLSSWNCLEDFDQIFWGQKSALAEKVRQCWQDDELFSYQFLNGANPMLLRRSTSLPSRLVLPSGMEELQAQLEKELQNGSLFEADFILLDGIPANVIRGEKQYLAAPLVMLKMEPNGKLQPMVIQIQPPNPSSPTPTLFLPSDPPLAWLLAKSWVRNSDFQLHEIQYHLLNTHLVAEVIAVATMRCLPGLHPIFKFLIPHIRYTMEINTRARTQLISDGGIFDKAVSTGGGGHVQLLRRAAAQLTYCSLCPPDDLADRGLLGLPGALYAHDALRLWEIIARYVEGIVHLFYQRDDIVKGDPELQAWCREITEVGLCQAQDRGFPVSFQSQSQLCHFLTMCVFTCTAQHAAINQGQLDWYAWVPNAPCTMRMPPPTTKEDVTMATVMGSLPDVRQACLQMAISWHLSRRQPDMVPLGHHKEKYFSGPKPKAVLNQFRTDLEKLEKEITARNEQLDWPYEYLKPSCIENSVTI
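Hydroperoxide product was detected by ferrous iron/xylenol orange as the 573 to 405 nm absorbance ratio. Arachidonic acid at 40 uM (final) was turned over for 30 min at room temperature by 150 nM human 12hLO, pH 7.0 Hepes buffer, after 15 min compound preincubation.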
uPA generation = inhibitors of cell surface uPA generation; AID 540303; cell surface uPA generation assay, qHTS; Potency, µM (top dose mostly 38.3 µM), for the others: top-dose activity change, negative = inhibition, most hits filed as inhibitors; actives 0.31% (n = 330,000); active = well fitted inhibition curve with a large enough effect; inconclusive = small, poorly fitted or top-dose-only effect; inactive = no such curve, though single readings can be large or run the other way; tested in mouse RAW 264.7 cells; note: potency is the fitted concentration of half-maximal effect; % is set by controls: 0 for no effect and ±100 for the full control effect; nearly all actives have a fitted effect of over 55% in size
The depositor's hits bear a star; u = inconclusive; x = no result shown; [ ] = another dose, or the depositor's remark. In the library only some 1.5% were active in any assay of this set; here they are far more common. Unless noted, calls come from the whole dose curve; as a rule, active = well fitted curve in the direction sought with a large enough effect; inconclusive = small, poorly fitted or top-dose-only effect, or another doubt; inactive = no such curve, though single readings can be large; an effect the other way counts as inactive or inconclusive.

SMILES | Nrf2 ARE act | a7 integrin act | IL-2 act | ALOX12 inh | uPA generation
CC(/C=N/NC(=O)c1cccs1)=C\c1ccco1 | 14.1µM* | u | 0.7 | -4.0% | -0.4%
Cc1ccc(NC(=S)NNc2ncc(C(F)(F)F)cc2Cl)cc1 | -2.7% | -24.9% | -5.6 | -9.8% | -2.7%
CCOc1ncccc1C(=O)NC1CC(c2nnc(CN(C)C)n2C)C1 (configuration not stated) | x | x | x | -2.0% | x
COCC(=O)NC[C@H]1CCN(Cc2cccs2)C[C@H]1N(C)C | x | x | x | 48.7% | x
Nc1nn(-c2ccccc2)c(N)c1N=Nc1cccc(F)c1 | 7.5% | -12.9% | 2.2 | 134.8% | 1.41µM*
CCC(OC(=O)c1nn(CC)c(=O)c2ccccc12)C(=O)Nc1cc(C)on1 (configuration not stated) | x | x | x | -0.7% | x
N=c1n(CC(=O)c2ccc([N+](=O)[O-])cc2)c2ccccc2n1Cc1ccc(Cl)cc1 | 0.2% | -9.7% | 64.8* | u | -0.3%
Cc1ccc(-c2nnn(CCCn3c(=O)c4c(ncn4C)n(C)c3=O)n2)cc1 | x | x | x | 6.5% | x
CCC(C)c1ccccc1OS(=O)(=O)c1ccc2oc(=O)ccc2c1 (configuration not stated) | x | x | x | -27.9% | x
O=C(NC1CCN(c2cc(-c3ccccc3)[nH]n2)CC1)c1cccc(Cl)c1 | x | x | x | 19.3% | x
CC(C)Oc1ccc(-c2nc(N3CCCCC3)c3ccccc3n2)cc1 | x | x | x | 0.4% | x
COc1ccc(NS(=O)(=O)c2ccc(NC(=O)c3ccc(Br)cc3)cc2)nn1 | 4.6% | 29.9% | -0.8 | -12.5% | 6.7%
Cc1cc(OCC(=O)Nc2ccc(C(=O)OC(C)C)cc2)ccc1Cl | x | x | x | 19.6% | x
Cc1cc(N2C(=O)CC(N3CCN(c4ccc(C(=O)c5cccs5)cc4)CC3)C2=O)no1 (configuration not stated) | 0.4% | -8.7% | -0.8 | 31.6µM* | -4.2%
CC1CCN(C(=O)Cn2ccn3nc(-c4ccc(F)cc4)c(CO)c3c2=O)CC1 | x | x | x | 6.1% | x
CCCNC(=O)CN(C)C(=O)NC(c1ccc(CC)cc1)C(C)C (configuration not stated) | x | x | x | -26.2% | x
COC(=O)CO[C@@H]1CO[C@H]2[C@@H]1OC[C@@H]2NC(=S)Nc1cc(C)cc(C)c1 | x | x | x | 70.8µM* | x
CC(C)(C)c1cc(-c2nc(N)nc(N)n2)c(O)c(C(C)(C)C)c1 | -3.0% | -46.5% | -0.5 | u | 6.8%
Fc1ccc(CN2CCCCCCC2)c(F)c1 | 0.0% | 10.5% | -2.9 | 0.447µM* | 3.0%
Cc1ccc(C)c(NC(=O)CSc2ccc(N3CCC(C(=O)N4CCCCC4)CC3)nn2)c1 | x | x | x | -8.2% | x
CCc1c(C)sc(NC(=O)CC#N)c1C#N | -0.2% | -15.7%[7.66 µM] | 8.4 | u | x
COC(=O)[C@@H]1Cc2nc[nH]c2CN1Cc1ccc([N+](=O)[O-])cc1 | x | x | x | 10µM* | x
COc1cccc(C(=O)NC(=S)Nc2ccc(N3CCCC3)cc2)c1 | 5.9% | -21.5% | 1.8 | u | 5.4%
Cc1nc(C)c(-c2csc(Nc3ccc(N)cc3)n2)s1 | 22.2% | -11.0% | -1.0 | 1.9% | 4.47µM*
O=C(NC(=S)Nc1ccc2c(c1)OCCO2)c1cccc2ccccc12 | 0.2% | 0.0% | 5.1 | 15.8µM* | -35.7%
SMILES | Nrf2 ARE act | a7 integrin act | IL-2 act | ALOX12 inh | uPA generation
O=C(N/N=C/c1ccc([N+](=O)[O-])s1)C(O)c1ccccc1 (configuration not stated) | -0.7% | -56.2% | 1.7 | -3.4% | 10µM*
CNc1cnn(-c2ccccc2)c(=O)c1Cl | 2.3% | -5.1% | -0.1 | 3.3% | -0.8%
CCCCN(C(=O)c1cccnc1OCC)c1c(N)n(CCC)c(=O)[nH]c1=O | x | x | x | 26.3% | x
COC(=O)N/N=C/c1cccs1 | -0.7% | u | -0.2 | -9.3% | 0.1%
CS(=O)(=O)c1nc(S(=O)(=O)c2ccc(Cl)cc2)c(N2CCOCC2)s1 | 6.31µM* | u | 1.0 | -2.5% | -26.2%
Cc1cccnc1CN1CCN(C(=O)C2CC3(CCNCC3)CN2C)CC1 (configuration not stated) | x | x | x | 20.2% | x
O=C(CCl)Nc1nc(-c2ccco2)c(-c2ccco2)s1 | 11.2µM* | 0.0% | 2.0 | u | -3.7%
O=[N+]([O-])c1cc(C2Nc3cccc4cccc(c34)N2)ccc1Cl | u | -35.6% | 0.1 | 39.8µM* | -1.7%
Cc1[nH]c(=S)sc1Cc1ccc(Cl)c(Cl)c1 | x | x | x | 31.6µM* | x

Screens: PubChem BioAssay, National Center for Advancing Translational Sciences (NCATS)
